Several values for one entry are separate records, joined by “and”; a condition that tells them apart may be missing. Equal entries are not always repeated. Records with an inconclusive call do not appear. The source holds several records for some structures; these can differ, active in one and inactive in another. Activity calls are given as the source filed them. Unless noted, calls come from the whole dose curve; as a rule, active = well fitted curve in the direction sought with a large enough effect in the repeat runs; inconclusive = weak or mixed curves; inactive = no such curve, though single readings can be large; an effect the other way counts as inactive or inconclusive.
What was measured:
[1] = qHTS assay to identify small molecule agonists of the vitamin D receptor (VDR) signaling pathway - cell viability counter screen (AID 743224); note: nearly all actives have a fitted effect of over 50% in size; note: potency is the fitted concentration of half-maximal effect
Outline: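 Cells: VDR-bla, 2,000/well, settled 4 h. Treatment: compounds in DMSO, 16 h, 37C/5% CO2. Readout: CellTiter-Glo luminescence after 30 min RT.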

[2] = qHTS assay to identify small molecule agonists of the NFkB signaling pathway (AID 1159509; active = well fitted curve in the direction sought with a large enough effect in the signal ratio in the repeat runs, not every such curve was filed as active; the % refers to the signal ratio)
Outline: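 Readout: FRET fluorescence, 405 nm excitation, 460/530 nm emission; beta-lactamase expression disrupts FRET. Cells: ME-180 stably carrying NF-kB-driven bla reporter. Compound exposure 5 hr, 37 C, 5% CO2.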

[3] = qHTS assay to identify small molecule agonists of the endoplasmic reticulum stress response signaling pathway (AID 1159516; active = well fitted activation curve with a large enough effect in the signal ratio in the repeat runs, not every such curve was filed as active; the % refers to the signal ratio; note: potency is the fitted concentration of half-maximal effect)
Outline: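 Cells are seeded at 1,500 per well and incubated overnight. Compounds in DMSO are added for 5 hr at 37 C, then beta-lactamase FRET substrate for 2 hr at room temperature, and fluorescence at 460 and 530 nm is measured.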

[4] = qHTS assay to identify small molecule antagonists of the retinoid-related orphan receptor gamma (ROR-gamma) signaling pathway - cell viability counter screen (AID 1159520); note: nearly all actives have a fitted effect of over 50% in size; note: potency is the fitted concentration of half-maximal effect
Outline: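 Tet-on ROR gamma CHO cells were given compounds for 2 hr, then doxycycline hyclate at 1 uM final, and incubated 16 hr at 37 C. Viability was measured as ATP content by CellTiter-Glo luminescence.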

[5] = target: Nuclear receptor ROR-gamma (Homo sapiens) (UniProt P51449); assay: qHTS assay to identify small molecule antagonists of the retinoid-related orphan receptor gamma (ROR-gamma) signaling pathway (AID 1159521; note: nearly all actives have a fitted effect of over 50% in size; note: potency is the fitted concentration of half-maximal effect)
Outline: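 Tet-on RORγ CHO cells carrying a ROR response element–luciferase reporter were pretreated with compounds for 2 h, then induced with 1 uM (final) doxycycline hyclate for 16 h at 37 C. Antagonism was read as decreased ONE-Glo luminescence.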

[6] = qHTS assay to identify small molecule agonists of the AP-1 signaling pathway - cell viability counter screen (AID 1159525; calls by dose curve; note: nearly all actives have a fitted effect of over 55% in size)
Outline: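 Same-well cytotoxicity counter screen of the Tox21 10K library in ME-180 cells. The readout is ATP-dependent luminescence after 5 h compound treatment. Data are normalised to DMSO and tetra n-octyl ammonium bromide controls.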

[7] = qHTS assay to identify small molecule agonists of the AP-1 signaling pathway (AID 1159526; calls by dose curve)
[8] = target: Retinoic acid receptor RXR-alpha (Homo sapiens) (UniProt P19793); assay: qHTS assay to identify small molecule agonists of the RXR signaling pathway (AID 1159527; calls by dose curve; note: nearly all actives have a fitted effect of over 35% in size)
Sequence of Retinoic acid receptor RXR-alpha (Homo sapiens) (P19793 whole entry, looked up): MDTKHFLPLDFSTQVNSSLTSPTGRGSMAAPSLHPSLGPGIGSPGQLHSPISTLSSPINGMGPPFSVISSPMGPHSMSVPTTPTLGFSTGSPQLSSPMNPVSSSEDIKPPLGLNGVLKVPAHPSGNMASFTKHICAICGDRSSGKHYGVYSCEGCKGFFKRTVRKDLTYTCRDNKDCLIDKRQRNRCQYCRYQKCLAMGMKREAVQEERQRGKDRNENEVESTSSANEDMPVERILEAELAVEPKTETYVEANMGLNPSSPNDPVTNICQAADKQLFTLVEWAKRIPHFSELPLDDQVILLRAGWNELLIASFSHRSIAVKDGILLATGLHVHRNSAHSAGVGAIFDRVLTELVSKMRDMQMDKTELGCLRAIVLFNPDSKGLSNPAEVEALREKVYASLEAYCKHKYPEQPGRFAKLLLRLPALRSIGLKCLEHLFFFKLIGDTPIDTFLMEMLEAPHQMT
Outline: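 GeneBLAzer RXR-alpha-UAS-bla HEK 293T cells in medium with 2% charcoal-stripped FBS, pre-incubated 5 hr at 37 C, then exposed to compounds 16 hr. Beta-lactamase reporter read by FRET substrate, 2 hr room temperature, 460/530 nm emission.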

[9] = qHTS assay to identify small molecule agonists of the RXR signaling pathway - cell viability counter screen (AID 1159529); note: nearly all actives have a fitted effect of over 50% in size; note: potency is the fitted concentration of half-maximal effect
Outline: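 RXR-alpha-UAS-bla HEK 293T cells in medium with 2% charcoal-stripped FBS were preincubated 5 hr, then exposed to compounds for 16 hr at 37 C. Viability was read as CellTiter-Glo luminescence after 30 min at room temperature.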

[10] = qHTS assay to identify small molecule antagonists of the retinoid acid receptor (RAR) signaling pathway - cell viability counter screen (AID 1159551); note: nearly all actives have a fitted effect of over 35% in size; note: potency is the fitted concentration of half-maximal effect
Outline: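 Cells (C3RL4) are plated, incubated overnight, dosed with compound in DMSO, then given retinol at 1 uM final. After 6 h at 37 C, CellTiter-Glo is added and luminescence read following 30 min at room temperature.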

[11] = qHTS assay to identify small molecule antagonists of the retinoic acid receptor (RAR) signaling pathway (AID 1159552; note: nearly all actives have a fitted effect of over 50% in size; note: potency is the fitted concentration of half-maximal effect)
Outline: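 RARE-luc C3RL4 cells; cpds + 1 uM (final) retinol, 6 hr, 37 C/5% CO2; luciferase reagent, 30 min RT, luminescence readout. Inhibitors of retinol-driven signal scored.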

[12] = qHTS assay to identify small molecule agonists of the retinoic acid receptor (RAR) signaling pathway (AID 1159553); conditions: C3RL4 RARE luciferase reporter, agonist, 6 h; activation: at 73.3 µM (top of the series); note: potency is the fitted concentration of half-maximal effect
Outline: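 Seed C3RL4 reporter cells at 1,000 per well and incubate overnight at 37 C. Add compounds in DMSO, incubate 6 hr. Add luciferase reagent, wait 30 min at room temperature, read luminescence.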

[13] = qHTS assay to identify small molecule antagonists of the vitamin D receptor (VDR) signaling pathway - cell viability counter screen (AID 743225); note: nearly all actives have a fitted effect of over 50% in size; note: potency is the fitted concentration of half-maximal effect
Outline: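 VDR-bla HEK 293T cells, 4 h pre-incubation at 37C, then compound plus 1-alpha,25-dihydroxyvitamin D3 (3 nM final) for 16 h. After the beta-lactamase FRET read, CellTiter-Glo was added to the same wells; luminescence after 30 min at room temperature.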

[14] = qHTS assay to identify small molecule agonists of the endoplasmic reticulum stress response signaling pathway - cell viability counter screen (AID 1159517; calls by dose curve)
Outline: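 Steps: seed 1,500 ESRE-bla HeLa cells per well; incubate overnight at 37 C, 5% CO2; add compounds in DMSO for 5 hr; run FRET substrate 2 hr RT; add CellTiter-Glo, wait 30 min, read luminescence.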

Measured: Potency

CC(=O)Nc1ccc(C)cc1C
inactive: [1] | [2] | [3] | [4] | [5] | [6] | [7] | [8] | [9] | [10]

CCCCC(CC)CN (stereo unspecified)
inactive: [1] | [2] | [3] | [4] | [6] | [7] | [9] | [10] | [11] | [12]

OCCOCC#CCOCCO
active: [3] 49 µM
inactive: [13] | [2] | [5] | [7] | [8] | [9] | [10]

CS(=O)(=O)c1ccc(-c2cn3ccccc3n2)cc1
active: [1] 29.8 µM | [10] 11.9 µM | [12] 1.68 µM
inactive: [2] | [3] | [5] | [11]

C[C@@H](O[C@H]1OCCN(Cc2n[nH]c(=O)[nH]2)[C@H]1c1ccc(F)cc1)c1cc(C(F)(F)F)cc(C(F)(F)F)c1
inactive: [2] | [3]
active: [4] 26.6 µM | [9] 19 µM | [11] 26.6 µM

COC(=O)CCS
inactive: [1] | [13] | [2] | [14] | [4] | [5] | [6] | [7] | [8] | [9] | [10]

CCCCCCCC/C=C\CCCCCCCCO
inactive: [1] | [2] | [14] | [4] | [5] | [6] | [7] | [8] | [9] | [10] | [12]

CCC(C)(C)OC
inactive: [1] | [13] | [2] | [3] | [4] | [5] | [6] | [7] | [10] | [11] | [12]
active: [9] 48.8 µM

Cc1ccco1
inactive: [1] | [13] | [2] | [3] | [4] | [5] | [7] | [9] | [10]

CC/C=C1/OC(=O)c2ccccc21
inactive: [2] | [14] | [4] | [5] | [10] | [11]

CCOC(=O)c1ccc(C#Cc2ccc3c(c2)C(C)(C)CCS3)nc1
inactive: [1] | [13] | [2] | [4] | [5] | [6] | [7] | [9] | [10]

C=Cc1ccc(S(=O)(=O)O)cc1
inactive: [13] | [2] | [3] | [4] | [5] | [9] | [10] | [12]

C[C@]12CC[C@@H]3c4ccc(O)cc4CC[C@H]3[C@@H]1CC[C@@H]2OC(=O)CCC1CCCC1
43.6 µM (active) and inactive: [1]
active: [4] 43.3 µM | [5] 30.6 µM | [9] 49 µM and 26.8 µM
inactive: [13] | [2] | [3] | [10]
61.1 µM (active) and inactive: [11]

O=C1NC(=O)c2cc([N+](=O)[O-])ccc21
inactive: [13] | [2] | [14] | [4] | [5] | [6] | [8] | [9] | [10] | [11] | [12]

CC(=O)NC1(c2cccc(F)c2)CCN(CC[C@@]2(c3ccc(Cl)c(Cl)c3)CN(c3ccccc3)C(=O)CO2)CC1
inactive: [2] | [3] | [6] | [7] | [10] | [12]
active: [13] 43.8 µM | [5] 38.7 µM | [9] 19.6 µM | [11] 43.4 µM

Cc1[nH]cnc1CN1CCc2c(c3ccccc3n2C)C1=O
inactive: [1] | [2] | [3] | [4] | [5] | [7] | [8] | [9] | [10] | [11] | [12]

C(=C\c1ccccc1)/c1ccccc1
inactive: [1] | [13] | [2] | [3] | [4] | [5] | [6] | [7] | [8] | [9] | [10] | [11]
active: [12] 8.56 µM

CCC(C)COC(C)=O (stereo unspecified)
inactive: [1] | [13] | [2] | [3] | [4] | [5] | [7] | [9] | [10] | [11] | [12]

O=C=Nc1ccc(Cl)c(Cl)c1
inactive: [2] | [14] | [4] | [5] | [6] | [7] | [8] | [10] | [11] | [12]

O=C(O)c1cccc(-c2noc(-c3ccccc3F)n2)c1
inactive: [2] | [3] | [4] | [7] | [9] | [10]
active: [11] 0.422 µM | [12] 0.003 µM

CC(C)=CCC/C(C)=C/CC/C(C)=C/C(=O)OCC(=O)[C@@]1(O)CC[C@H]2[C@@H]3CCC4=CC(=O)C=C[C@]4(C)[C@H]3[C@@H](O)C[C@@]21C
active: [1] 26.6 µM | [5] 6.68 µM
inactive: [2] | [14] | [4] | [7] | [9] | [10] | [12]

C1COC1
inactive: [1] | [13] | [2] | [3] | [4] | [5] | [6] | [7] | [8] | [9] | [10] | [11]

Cc1cc(C)cc(N)c1
inactive: [1] | [13] | [2] | [14] | [4] | [5] | [6] | [7] | [8] | [9] | [10]
